Measurements published in PubChem BioAssay AID1159580 (chemical genetic matrix, 2015).
“And” between values parts separate entries of the source, which are not always exact repeats. Identical values can stand only once. The campaign covered roughly 5,500 compounds. About 2,000 (36%) were called active. Roughly 18% stayed inconclusive and do not appear here. Rule as the data show it: active = normalized growth mostly below about 0.91 (no sharp cut-off); inconclusive = no clear call, values can overlap the other calls; inactive = mostly above about 0.92. The list shows a part of the results.

Assay: chemical genetic growth profiling, strain panel (AID 1159580);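 also: tested at 20 µM; growth read once vehicle control cultures reached saturation at 30 °C; 1 = growth at the plate median or of vehicle wells; lower values mean less growth of the strain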
Details: S. cerevisiae deletion strains, growth OD

Measured: normalized growth

O=C(c1ccccc1)c1ccc2n1CCC2C(=O)O (stereo not drawn)
inactive: locus YAL013W, strain DEP1, hits give low values 0.993 | locus YAL021C, strain ccr4, hits give low values 0.98 | locus YAL026C, strain drs2, hits give low values 0.983 | locus YAL030W, strain snc1, hits give low values 0.978 | locus YAL040C, strain CLN3, hits give low values 1.01 | locus YBL061C, strain skt5, hits give low values 1.01 | locus YBR009C, strain hhf1, hits give low values 0.991 | locus YBR021W, strain FUR4, hits give low values 0.988 | locus YBR023C, strain chs3, hits give low values 1.01 | locus YBR171W, strain sec66, hits give low values 0.994 | locus YBR229C, strain ROT2, hits give low values 1.01 | locus YBR231C, strain swc5, hits give low values 1.01 | locus YBR279W, strain paf1, hits give low values 1.01 | locus YCL011C, strain gbp2, hits give low values 0.974 | locus YCL016C, strain dcc1, hits give low values 0.995 | locus YCL029C, strain bik1, hits give low values 0.956 | locus YCL061C, strain MRC1 (second series), hits give low values 1.02 | locus YCL069W, strain vba3, hits give low values 0.979 | locus YCR088W, strain abp1, hits give low values 1.01 | locus YDL005C, strain med2, hits give low values 0.967 | locus YDL035C, strain GPR1, hits give low values 0.987 | locus YDL040C, strain nat1, hits give low values 0.997 | locus YDL074C, strain BRE1, hits give low values 1.05 | locus YDL101C, strain DUN1, hits give low values 1 | locus YDL134C, strain PPH21, hits give low values 0.988 | locus YDL185W, strain tfp1, hits give low values 0.958 | locus YDL192W, strain arf1, hits give low values 0.968 | locus YDR001C, strain nth1, hits give low values 0.968 | locus YDR069C, strain doa4, hits give low values 1.01 | locus YDR101C, strain arx1, hits give low values 1.01 | locus YDR137W, strain rgp1, hits give low values 0.945 | locus YDR150W, strain NUM1, hits give low values 0.994 and 1.01 | locus YDR159W, strain sac3, hits give low values 0.955 | locus YDR162C, strain NBP2, hits give low values 0.982 | locus YDR195W, strain ref2 0.975 | locus YDR297W, strain sur2, hits give low values 0.991 | locus YDR318W, strain mcm21, hits give low values 0.969 | locus YDR334W, strain swr1, hits give low values 0.976 | locus YDR335W, strain msn5, hits give low values 0.988 | locus YDR363W, strain ESC2, hits give low values 1.02 | locus YDR388W, hits give low values 0.981 | locus YDR392W, strain spt3, hits give low values 0.935 | locus YDR502C, strain sam2, hits give low values 0.987 | locus YEL003W, strain gim4, hits give low values 0.997 | locus YEL037C, strain rad23, hits give low values 0.984 | locus YEL061C, strain CIN8 (second series), hits give low values 0.999 | locus YEL061C, strain CIN8, hits give low values 0.994 | locus YER002W, strain NOP16, hits give low values 0.998 | locus YER015W, strain faa2, hits give low values 0.99 | locus YER016W, strain bim1, hits give low values 0.988 | locus YER110C, hits give low values 0.96 | locus YER111C, strain swi4, hits give low values 1 | locus YER155C, strain BEM2 (second series), hits give low values 1.01 | locus YER155C, strain BEM2, hits give low values 1 | locus YER167W, strain BCK2, hits give low values 0.997 | locus YFR010W, strain ubp6, hits give low values 0.981 | locus YGL078C, strain dbp3, hits give low values 0.982 | locus YGL086W, strain mad1, hits give low values 0.995 | locus YGL167C, strain pmr1, hits give low values 0.998 | locus YGL173C, strain kem1, hits give low values 1 | locus YGL227W, strain vid30, hits give low values 0.996 | locus YGL240W, strain doc1, hits give low values 1.02 | locus YGL248W, strain PDE1, hits give low values 1.01 | locus YGL253W, strain hxk2, hits give low values 0.974 | locus YGR135W, strain pre9, hits give low values 0.974 | locus YGR252W, strain gcn5, hits give low values 0.996 | locus YHR013C, strain ard1, hits give low values 0.994 | locus YHR027C, strain rpn1, hits give low values 1.01 | locus YHR030C, strain SLT2, hits give low values 0.988 and 0.999 | locus YHR079C, strain IRE1 (second series), hits give low values 0.965 | locus YHR079C, strain IRE1, hits give low values 1.02 | locus YHR094C, strain hxt1, hits give low values 0.985 | locus YHR129C, strain ARP1, hits give low values 0.991 | locus YHR142W, strain chs7, hits give low values 0.975 | locus YHR200W, strain rpn10, hits give low values 0.96 | locus YIL066C, strain RNR3, hits give low values 1 | locus YIL073C, strain SPO22, hits give low values 0.922 | locus YIL125W, strain kgd1, hits give low values 0.985 | locus YIR030C, strain dcg1, hits give low values 0.973 | locus YJL092W, strain hpr5, hits give low values 0.984 | locus YJL095W, strain BCK1 (second series), hits give low values 0.993 | locus YJL095W, strain BCK1, hits give low values 1.03 and 0.992 | locus YJL115W, strain asf1, hits give low values 0.984 | locus YJL129C, strain trk1, hits give low values 1.02 | locus YJL134W, strain LCB3, hits give low values 0.99 | locus YJL154C, strain vps35, hits give low values 0.975 | locus YJL164C, strain tpk1, hits give low values 0.965 | locus YJL166W, strain qcr8, hits give low values 1.02 | locus YJL168C, strain set2, hits give low values 0.979 | locus YJL187C, strain SWE1 (second series), hits give low values 1.01 | locus YJL187C, strain SWE1, hits give low values 0.986 | locus YJR043C, strain POL32, hits give low values 0.997 | locus YJR066W, strain TOR1, hits give low values 0.966
